# Assay results taken from PubChem BioAssay AID1159580 (chemical genetic matrix, 2015).
# Hit rate of the full screen: of about 5,500 compounds, about 2,000 (36%) were called active. About 18% were inconclusive and are not listed. The list shows a part of the results. Unmarked numbers belong to inactive results. Cut-off read from the data, not from the text of the source: active = normalized growth mostly below about 0.91 (no sharp cut-off); inconclusive = no clear call, values can overlap the other calls; inactive = mostly above about 0.92.
# Experiment: chemical genetic growth profiling, strain panel (AID 1159580);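 note: tested at 20 µM; growth read once vehicle control cultures reached saturation at 30 °C; 1 = growth at the plate median or of vehicle wells; lower values mean less growth of the strain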
# Conditions: S. cerevisiae deletion strains, growth OD
smiles,measurement,setting,value
Cc1cc(=O)c2c(O)cc(O)c(C)c2o1,normalized growth,"locus YAL021C, strain ccr4, active compounds read low",0.976
same,normalized growth,"locus YAL026C, strain drs2, active compounds read low",0.926
same,normalized growth,"locus YAL030W, strain snc1, active compounds read low",0.954
same,normalized growth,"locus YBL061C, strain skt5, active compounds read low",0.951
same,normalized growth,"locus YBR009C, strain hhf1, active compounds read low",0.953
same,normalized growth,"locus YBR021W, strain FUR4, active compounds read low",0.995
same,normalized growth,"locus YBR023C, strain chs3, active compounds read low",0.936
same,normalized growth,"locus YBR171W, strain sec66, active compounds read low",0.921
same,normalized growth,"locus YBR229C, strain ROT2, active compounds read low",0.987
same,normalized growth,"locus YBR231C, strain swc5, active compounds read low",0.924
same,normalized growth,"locus YBR279W, strain paf1, active compounds read low",0.946
same,normalized growth,"locus YCL011C, strain gbp2, active compounds read low",0.951
same,normalized growth,"locus YCL016C, strain dcc1, active compounds read low",0.937
same,normalized growth,"locus YCL029C, strain bik1, active compounds read low",0.994
same,normalized growth,"locus YCL061C, strain MRC1, active compounds read low",0.938
same,normalized growth,"locus YCL069W, strain vba3, active compounds read low",0.982
same,normalized growth,"locus YCR088W, strain abp1, active compounds read low",0.965
same,normalized growth,"locus YDL005C, strain med2, active compounds read low",0.963
same,normalized growth,"locus YDL035C, strain GPR1, active compounds read low",1.02
same,normalized growth,"locus YDL040C, strain nat1, active compounds read low",0.979
same,normalized growth,"locus YDL074C, strain BRE1, active compounds read low",1.02
same,normalized growth,"locus YDL101C, strain DUN1, active compounds read low",0.975
same,normalized growth,"locus YDL134C, strain PPH21, active compounds read low",0.996
same,normalized growth,"locus YDL185W, strain tfp1, active compounds read low",0.962
same,normalized growth,"locus YDL192W, strain arf1, active compounds read low",0.988
same,normalized growth,"locus YDR001C, strain nth1, active compounds read low",0.959
same,normalized growth,"locus YDR069C, strain doa4, active compounds read low",0.962
same,normalized growth,"locus YDR101C, strain arx1, active compounds read low",1.01
same,normalized growth,"locus YDR137W, strain rgp1, active compounds read low",0.504 (active)
same,normalized growth,"locus YDR159W, strain sac3, active compounds read low",0.907
same,normalized growth,"locus YDR162C, strain NBP2, active compounds read low",1.03
same,normalized growth,"locus YDR195W, strain ref2",1.34 [resistant] (active)
same,normalized growth,"locus YDR297W, strain sur2, active compounds read low",0.966
same,normalized growth,"locus YDR318W, strain mcm21, active compounds read low",0.988
same,normalized growth,"locus YDR334W, strain swr1, active compounds read low",0.951
same,normalized growth,"locus YDR335W, strain msn5, active compounds read low",0.897 (active)
same,normalized growth,"locus YDR388W, active compounds read low",0.98
same,normalized growth,"locus YDR392W, strain spt3, active compounds read low",0.753
same,normalized growth,"locus YDR502C, strain sam2, active compounds read low",0.977
same,normalized growth,"locus YEL003W, strain gim4, active compounds read low",0.95
same,normalized growth,"locus YEL037C, strain rad23, active compounds read low",0.961
same,normalized growth,"locus YEL061C, strain CIN8 (second series), active compounds read low",0.943
same,normalized growth,"locus YEL061C, strain CIN8, active compounds read low",0.993
same,normalized growth,"locus YER015W, strain faa2, active compounds read low",0.95
same,normalized growth,"locus YER016W, strain bim1, active compounds read low",0.937
same,normalized growth,"locus YER110C, active compounds read low",0.968
same,normalized growth,"locus YER111C, strain swi4, active compounds read low",0.934
same,normalized growth,"locus YER155C, strain BEM2 (second series), active compounds read low",0.808 (active)
same,normalized growth,"locus YER155C, strain BEM2, active compounds read low",0.987
same,normalized growth,"locus YER167W, strain BCK2, active compounds read low",1
same,normalized growth,"locus YFR010W, strain ubp6, active compounds read low",0.942
same,normalized growth,"locus YGL078C, strain dbp3, active compounds read low",0.965
same,normalized growth,"locus YGL086W, strain mad1, active compounds read low",1
same,normalized growth,"locus YGL167C, strain pmr1, active compounds read low",0.936
same,normalized growth,"locus YGL173C, strain kem1, active compounds read low",0.946
same,normalized growth,"locus YGL227W, strain vid30, active compounds read low",0.957
same,normalized growth,"locus YGL240W, strain doc1, active compounds read low",0.931
same,normalized growth,"locus YGL248W, strain PDE1, active compounds read low",0.995
same,normalized growth,"locus YGL253W, strain hxk2, active compounds read low",0.962
same,normalized growth,"locus YGR078C, strain PAC10, active compounds read low",0.985
same,normalized growth,"locus YGR135W, strain pre9, active compounds read low",0.965
same,normalized growth,"locus YGR229C, strain SMI1, active compounds read low",1.01
same,normalized growth,"locus YGR252W, strain gcn5, active compounds read low",1.03
same,normalized growth,"locus YHR013C, strain ard1, active compounds read low",1.05
same,normalized growth,"locus YHR027C, strain rpn1, active compounds read low",0.964
same,normalized growth,"locus YHR030C, strain SLT2, active compounds read low",0.996
same,normalized growth,"locus YHR079C, strain IRE1 (second series), active compounds read low",0.988
same,normalized growth,"locus YHR094C, strain hxt1, active compounds read low",0.983
same,normalized growth,"locus YHR129C, strain ARP1, active compounds read low",0.985
same,normalized growth,"locus YHR142W, strain chs7, active compounds read low",0.869 (active)
same,normalized growth,"locus YHR200W, strain rpn10, active compounds read low",0.96
same,normalized growth,"locus YIL066C, strain RNR3, active compounds read low",0.991
same,normalized growth,"locus YIL073C, strain SPO22, active compounds read low",0.967
same,normalized growth,"locus YIL125W, strain kgd1, active compounds read low",1
same,normalized growth,"locus YIR030C, strain dcg1, active compounds read low",0.973
same,normalized growth,"locus YJL092W, strain hpr5, active compounds read low",0.964
same,normalized growth,"locus YJL095W, strain BCK1 (second series), active compounds read low",0.962
same,normalized growth,"locus YJL095W, strain BCK1, active compounds read low",0.962
same,normalized growth,"locus YJL115W, strain asf1, active compounds read low",0.971
same,normalized growth,"locus YJL129C, strain trk1, active compounds read low",0.901
same,normalized growth,"locus YJL134W, strain LCB3, active compounds read low",0.989
same,normalized growth,"locus YJL154C, strain vps35, active compounds read low",0.977
same,normalized growth,"locus YJL164C, strain tpk1, active compounds read low",0.946
same,normalized growth,"locus YJL166W, strain qcr8, active compounds read low",0.956
same,normalized growth,"locus YJL168C, strain set2, active compounds read low",0.976
same,normalized growth,"locus YJL187C, strain SWE1 (second series), active compounds read low",0.97
same,normalized growth,"locus YJL187C, strain SWE1, active compounds read low",0.935
same,normalized growth,"locus YJR043C, strain POL32, active compounds read low",1.05
same,normalized growth,"locus YKL009W, strain mrt4, active compounds read low",0.954
same,normalized growth,"locus YKL068W, active compounds read low",0.985
same,normalized growth,"locus YKL085W, strain MDH1 (second series), active compounds read low",0.984
same,normalized growth,"locus YKL085W, strain MDH1, active compounds read low",0.984
same,normalized growth,"locus YKL160W, strain elf1, active compounds read low",0.908
same,normalized growth,"locus YKL190W, strain CNB1, active compounds read low",0.993
same,normalized growth,"locus YKR001C, strain vps1, active compounds read low",0.949
same,normalized growth,"locus YKR026C, strain gcn3, active compounds read low",0.96
same,normalized growth,"locus YKR091W, strain srl3, active compounds read low",0.96
same,normalized growth,"locus YLL001W, strain dnm1, active compounds read low",0.944
same,normalized growth,"locus YLL026W, active compounds read low",0.962
same,normalized growth,"locus YLL041C, strain sdh2, active compounds read low",0.971
same,normalized growth,"locus YLR027C, strain aat2, active compounds read low",0.962
same,normalized growth,"locus YLR039C, strain RIC1, active compounds read low",0.919
same,normalized growth,"locus YLR058C, strain SHM2, active compounds read low",0.982
same,normalized growth,"locus YLR102C, strain apc9, active compounds read low",0.982
same,normalized growth,"locus YLR221C, strain rsa3, active compounds read low",0.977
same,normalized growth,"locus YLR258W, strain gsy2, active compounds read low",0.965
same,normalized growth,"locus YLR262C, strain YPT6 (second series), active compounds read low",0.507 (active)
same,normalized growth,"locus YLR268W, strain sec22, active compounds read low",1
same,normalized growth,"locus YLR320W, strain mms22, active compounds read low",0.853 (active)
same,normalized growth,"locus YLR330W, strain CHS5, active compounds read low",0.993
same,normalized growth,"locus YLR342W, strain FKS1, active compounds read low",0.962
same,normalized growth,"locus YLR357W, strain rsc2, active compounds read low",1
same,normalized growth,"locus YLR370C, strain arc18, active compounds read low",0.971
same,normalized growth,"locus YLR371W, strain rom2, active compounds read low",0.983
same,normalized growth,"locus YLR384C, strain iki3, active compounds read low",0.942
same,normalized growth,"locus YLR418C, strain cdc73, active compounds read low",0.925
same,normalized growth,"locus YML016C, strain PPZ1, active compounds read low",0.982
same,normalized growth,"locus YML032C, strain rad52, active compounds read low",0.987
same,normalized growth,"locus YML120C, strain ndi1, active compounds read low",0.949
same,normalized growth,"locus YML124C, strain tub3, active compounds read low",0.98
same,normalized growth,"locus YMR058W, strain fet3, active compounds read low",0.928
same,normalized growth,"locus YMR078C, strain ctf18, active compounds read low",0.989
same,normalized growth,"locus YMR125W, strain sto1, active compounds read low",0.951
same,normalized growth,"locus YMR129W, active compounds read low",0.958
same,normalized growth,"locus YMR205C, strain PFK2, active compounds read low",0.896
same,normalized growth,"locus YMR223W, strain ubp8, active compounds read low",0.97
same,normalized growth,"locus YMR231W, strain pep5, active compounds read low",0.933
same,normalized growth,"locus YMR263W, strain SAP30, active compounds read low",0.965
same,normalized growth,"locus YMR307W, strain GAS1, active compounds read low",1.05
same,normalized growth,"locus YNL067W, strain RPL9B, active compounds read low",0.978
same,normalized growth,"locus YNL071W, strain lat1, active compounds read low",0.938
same,normalized growth,"locus YNL209W, strain ssb2, active compounds read low",0.96
same,normalized growth,"locus YNL233W, strain BNI4, active compounds read low",0.941
same,normalized growth,"locus YNL248C, strain rpa49, active compounds read low",0.929
same,normalized growth,"locus YNL250W, strain rad50, active compounds read low",0.976
same,normalized growth,"locus YNL271C, strain bni1, active compounds read low",0.982
same,normalized growth,"locus YNL298W, strain CLA4, active compounds read low",0.983
same,normalized growth,"locus YNL307C, strain MCK1, active compounds read low",0.956
same,normalized growth,"locus YNL322C, strain KRE1 (second series), active compounds read low",0.971
same,normalized growth,"locus YNL322C, strain KRE1, active compounds read low",1.01
same,normalized growth,"locus YNR049C, strain mso1, active compounds read low",0.969
same,normalized growth,"locus YNR052C, strain pop2, active compounds read low",0.978
same,normalized growth,"locus YOL006C, strain TOP1, active compounds read low",1.09
same,normalized growth,"locus YOL012C, strain htz1",0.94
same,normalized growth,"locus YOL147C, strain pex11, active compounds read low",0.99
same,normalized growth,"locus YOR001W, strain rrp6, active compounds read low",0.909
same,normalized growth,"locus YOR061W, strain CKA2, active compounds read low",1.02
same,normalized growth,"locus YOR069W, strain VPS5, active compounds read low",0.98
same,normalized growth,"locus YOR070C, strain gyp1, active compounds read low",0.961
same,normalized growth,"locus YOR080W, strain dia2, active compounds read low",0.972
same,normalized growth,"locus YOR083W, strain WHI5, active compounds read low",0.919
same,normalized growth,"locus YOR106W, strain vam3, active compounds read low",0.869
same,normalized growth,"locus YOR136W, strain idh2, active compounds read low",0.981
same,normalized growth,"locus YOR144C, strain elg1, active compounds read low",0.982
same,normalized growth,"locus YOR184W, strain ser1, active compounds read low",1.04
same,normalized growth,"locus YOR265W, strain rbl2, active compounds read low",0.964
same,normalized growth,"locus YOR270C, strain vph1, active compounds read low",0.729 (active)
same,normalized growth,"locus YOR290C, strain snf2, active compounds read low",0.898
same,normalized growth,"locus YOR316C, strain cot1, active compounds read low",0.969
same,normalized growth,"locus YPL051W, strain arl3, active compounds read low",0.859 (active)
same,normalized growth,"locus YPL078C, strain atp4, active compounds read low",0.942
same,normalized growth,"locus YPL106C, strain sse1, active compounds read low",0.942
same,normalized growth,"locus YPL240C, strain hsp82, active compounds read low",0.959
same,normalized growth,"locus YPL241C, strain CIN2, active compounds read low",0.998
same,normalized growth,"locus YPR119W, strain clb2, active compounds read low",0.995
same,normalized growth,"locus YPR141C, strain kar3, active compounds read low",0.987
same,normalized growth,"locus YPR163C, strain tif3, active compounds read low",0.992
same,normalized growth,"locus YPR167C, strain met16, active compounds read low",0.979
same,normalized growth,"strain wtn01, active compounds read low",1.01
